From PubChem BioAssay (EPA / NIEHS) come the findings set out here.

Each structure is given as a SMILES string. The source made the active and inactive calls. Rule for the calls: active = hit-call score of the fitted dose curve at least 0.9, where 1 is the maximum; inactive = score below 0.9.

What all share (conditions): mRNA level, 48 h; actives raise or lower the signal
Read-out in assay [1]: Interleukin 6 Receptor (IL6R), IL6R (gene 3570)
Briefly: LTEA_HepaRG_IL6R: Life Technologies and Expression Analysis (LTEA) Assay for Interleukin 6 Receptor (IL6R) using HepaRG (AID 2283510). In outline: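 Concentration-response in human liver HepaRG cells: eight concentrations from 100 uM downward by half-logs, 48 h exposure, 0.5% DMSO vehicle. IL6R mRNA change measured by qRT-PCR and fitted in both directions relative to vehicle.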

Read-out in assay [2]: Potassium channel subfamily K member 1 (KCNK1), KCNK1 (gene 3775)
Briefly: LTEA_HepaRG_KCNK1: Life Technologies and Expression Analysis (LTEA) Assay for Potassium channel subfamily K member 1 (KCNK1) using HepaRG (AID 2283511). In outline: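 Differentiated human HepaRG cells in serum-free induction medium were exposed in duplicate for 48 h to 8 half-log concentrations up to 100 uM in 0.5% DMSO. KCNK1 mRNA was measured by TaqMan qRT-PCR, normalized to ACTB, GAPDH and POLR2A, and fitted bidirectionally versus DMSO.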

Read-out in assay [3]: Keratin 19 (KRT19), KRT19 (gene 3880)
Briefly: LTEA_HepaRG_KRT19: Life Technologies and Expression Analysis (LTEA) Assay for Keratin 19 (KRT19) using HepaRG (AID 2283512). The method in brief:
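Differentiated HepaRG cells in serum-free induction medium, exposed 48 h in duplicate to 8 half-log concentrations up to 100 uM in 0.5% DMSO. KRT19 mRNA by qRT-PCR, normalized to ACTB, GAPDH, POLR2A; bidirectional fit vs DMSO.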

Read-out in assay [4]: JUN Transcription Factor, JUN (gene 3725)
Briefly: LTEA_HepaRG_JUN: Life Technologies and Expression Analysis (LTEA) Assay for JUN Transcription Factor using HepaRG (AID 2283513). The method in brief: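 Human HepaRG liver cells receive test chemicals in 0.5% DMSO for 48 h across an eight-point range topping at 100 uM. Expression changes in JUN are scored in both directions against the DMSO vehicle.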

Read-out in assay [5]: Lipase C (LIPC), LIPC (gene 3990)
The assay is described as follows: LTEA_HepaRG_LIPC: Life Technologies and Expression Analysis (LTEA) Assay for Lipase C (LIPC) using HepaRG (AID 2283514). In outline: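 Differentiated human HepaRG cells in serum-free induction medium were exposed in duplicate for 48 h to eight concentrations (top 100 uM, half-log steps, 0.5% DMSO). LIPC mRNA was quantified by TaqMan qRT-PCR, normalized to ACTB, GAPDH and POLR2A, with bidirectional fitting versus DMSO.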

Read-out in assay [6]: Lipoprotein lipase (LPL), LPL (gene 4023)
Briefly: LTEA_HepaRG_LPL: Life Technologies and Expression Analysis (LTEA) Assay for Lipoprotein lipase (LPL) using HepaRG (AID 2283515). The method in brief:
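Differentiated human HepaRG cells in serum-free induction medium were exposed in duplicate for 48 h to eight half-log concentrations (top 100 uM) in 0.5% DMSO. LPL mRNA was quantified by TaqMan qRT-PCR, normalized to ACTB, GAPDH and POLR2A.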

Read-out in assay [7]: MicroRNA 122 (MIR122), gene 406906
The assay is described as follows: LTEA_HepaRG_MIR122: Life Technologies and Expression Analysis (LTEA) Assay for MicroRNA 122 (MIR122) using HepaRG (AID 2283516). Note: the transcript read is the microRNA miR-122. In outline: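 HepaRG, 48 h exposure, 8-pt half-log from 100 uM, 0.5% DMSO; TaqMan qRT-PCR; bidirectional fit vs DMSO.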

Read-out in assay [8]: matrix metalloproteinase-10 (MMP10), MMP10 (gene 4319)
The assay is described as follows: LTEA_HepaRG_MMP10: Life Technologies and Expression Analysis (LTEA) Assay for matrix metalloproteinase-10 (MMP10) using HepaRG (AID 2283517). In outline:
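HepaRG, collagen I, ~100,000 cells/well; serum-free induction medium; 48 h exposure, duplicate, 8-pt half-log to 100 uM, 0.5% DMSO. Readout: TaqMan qRT-PCR, normalized to ACTB/GAPDH/POLR2A; bidirectional fit vs DMSO.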

Read-out in the next assay: MYC, MYC (gene 4609)
Briefly: LTEA_HepaRG_MYC: Life Technologies and Expression Analysis (LTEA) Assay for MYC using HepaRG (AID 2283518). In outline: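 Differentiated HepaRG cells exposed 48 h in serum-free induction medium to 8 concentrations (top 100 uM, half-log steps; 0.5% DMSO), duplicate. MYC mRNA measured by Fluidigm qRT-PCR, normalized to ACTB, GAPDH, POLR2A; bidirectional fit versus DMSO.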

Read-out in assay [9]: matrix metalloproteinase-3 (MMP3), MMP3 (gene 4314)
The assay is described as follows: LTEA_HepaRG_MMP3: Life Technologies and Expression Analysis (LTEA) Assay for matrix metalloproteinase-3 (MMP3) using HepaRG (AID 2283519). In outline:
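Differentiated human HepaRG cells, plated 48 h on collagen I, were exposed in duplicate for 48 h in serum-free induction medium to eight half-log concentrations up to 100 uM in 0.5% DMSO. MMP3 mRNA was quantified by TaqMan qRT-PCR, normalised to ACTB, GAPDH and POLR2A.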

Read-out in assay [10]: Paternally Expressed 10 (PEG10), PEG10 (gene 23089)
The assay is described as follows: LTEA_HepaRG_PEG10: Life Technologies and Expression Analysis (LTEA) Assay for Paternally Expressed 10 (PEG10) using HepaRG (AID 2283520).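 For AC50: PEG10 transcript by qRT-PCR normalised to ACTB GAPDH and POLR2A.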 The method in brief: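 Chemicals tested on HepaRG cells for 48 h, highest concentration 100 uM. PEG10 expression assessed by qRT-PCR relative to DMSO control.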

Read-out in assay [11]: Protein phosphatase 2A (PPP2R4), PTPA (gene 5524)
Briefly: LTEA_HepaRG_PPP2R4: Life Technologies and Expression Analysis (LTEA) Assay for Protein phosphatase 2A (PPP2R4) using HepaRG (AID 2283522). The method in brief: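 Gene-expression endpoint in HepaRG hepatic cells: 48 h treatment across eight half-log concentrations up to 100 uM in 0.5% DMSO. PPP2R4 mRNA by qRT-PCR, normalized to three endogenous control genes.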

Read-out in assay [12]: Phosphatase and tensin (PTEN), PTEN (gene 5728)
The assay is described as follows: LTEA_HepaRG_PTEN: Life Technologies and Expression Analysis (LTEA) Assay for Phosphatase and tensin (PTEN) using HepaRG (AID 2283523). The method in brief: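 Differentiated human HepaRG cells, plated 48 h then switched to serum-free induction medium, were exposed in duplicate for 48 h to eight half-log concentrations up to 100 uM in 0.5% DMSO. PTEN mRNA measured by TaqMan qRT-PCR, normalized to ACTB/GAPDH/POLR2A, bidirectional fit versus DMSO.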

Read-out in assay [13]: solute carrier (SLC22A1), SLC22A1 (gene 6580)
The assay is described as follows: LTEA_HepaRG_SLC22A1: Life Technologies and Expression Analysis (LTEA) Assay for solute carrier (SLC22A1) using HepaRG (AID 2283524). The method in brief:
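Human HepaRG cells were plated 48 h, switched to serum-free induction medium, then exposed in duplicate for 48 h to 8-point half-log series from 100 uM in 0.5% DMSO. SLC22A1 mRNA measured by qRT-PCR, normalized to ACTB/GAPDH/POLR2A, fitted bidirectionally versus DMSO.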

Read-out in assay [14]: Pyruvate Dehydrogenase Kinase 4 (PDK4), PDK4 (gene 5166)
Briefly: LTEA_HepaRG_PDK4: Life Technologies and Expression Analysis (LTEA) Assay for Pyruvate Dehydrogenase Kinase 4 (PDK4) using HepaRG (AID 2283525). In outline:
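Differentiated human HepaRG cells, pre-cultured 48 h, were exposed in duplicate for 48 h in serum-free induction medium to eight half-log concentrations up to 100 uM in 0.5% DMSO. PDK4 mRNA was quantified by qRT-PCR, normalized to ACTB, GAPDH and POLR2A, bidirectional fitting versus DMSO.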

Read-out in assay [15]: NAD(P)H dehydrogenase [quinone] 1 (NQO1), NQO1 (gene 1728)
The assay is described as follows: LTEA_HepaRG_NQO1: Life Technologies and Expression Analysis (LTEA) Assay for NAD(P)H dehydrogenase [quinone] 1 (NQO1) using HepaRG (AID 2283526). The method in brief:
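Human HepaRG hepatic cells received chemicals for 48 h in serum-free induction medium with 0.5% DMSO, up to 100 uM. Expression was assessed by TaqMan qRT-PCR against housekeeping controls and fitted bidirectionally against DMSO.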

Read-out in assay [16]: Nuclear factor erythroid 2-related factor 2 (Homo sapiens) (UniProt Q16236)
Briefly: LTEA_HepaRG_NFE2L2: Life Technologies and Expression Analysis (LTEA) Assay for Nuclear factor erythroid 2-related factor 2 (NFE2L2) Transcription Factor using HepaRG (AID 2283527).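 For outcome: TaqMan qRT-PCR transcript level normalised to ACTB GAPDH and POLR2A housekeeping genes.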 In outline: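 Differentiated human HepaRG cells in serum-free induction medium were exposed for 48 h to eight concentrations (top 100 uM, half-log dilutions, 0.5% DMSO), in duplicate. NFE2L2 mRNA was quantified by TaqMan qRT-PCR, normalized to ACTB, GAPDH and POLR2A, with bidirectional fitting versus DMSO.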

Read-out in assay [17]: succinate dehydrogenase complex iron sulfur subunit B (SDHB), SDHB (gene 6390)
Briefly: LTEA_HepaRG_SDHB: Life Technologies and Expression Analysis (LTEA) Assay for succinate dehydrogenase complex iron sulfur subunit B (SDHB) using HepaRG (AID 2283528). In outline:
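Readout is SDHB transcript level by qRT-PCR, normalised to three housekeeping genes and fitted bidirectionally against 0.5% DMSO vehicle. Human HepaRG cells were treated for 48 h at up to 100 uM.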

Read-out in assay [18]: Signal transducer and activator of transcription 3 (Homo sapiens) (UniProt P40763)
The assay is described as follows: LTEA_HepaRG_STAT3: Life Technologies and Expression Analysis (LTEA) Assay for Signal transducer and activator of transcription (STAT3) using HepaRG (AID 2283529). In outline: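 Differentiated human HepaRG cells in serum-free induction medium were exposed in duplicate for 48 h to eight half-log concentrations up to 100 uM in 0.5% DMSO. STAT3 mRNA was quantified by TaqMan qRT-PCR, normalized to ACTB, GAPDH and POLR2A, and fitted bidirectionally against DMSO.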

Read-out in assay [19]: Nuclear factor NF-kappa-B p105 subunit (Homo sapiens) (UniProt P19838)
Briefly: LTEA_HepaRG_NFKB1: Life Technologies and Expression Analysis (LTEA) Assay for Nuclear Factor Kappa B Subunit 1 (NFKB1) using HepaRG (AID 2283521).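 Note: TaqMan qRT-PCR transcript normalised to ACTB GAPDH and POLR2A housekeeping genes.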 In outline: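 HepaRG, 48 h exposure; 8-pt half-log series from 100 uM in 0.5% DMSO; duplicates. Readout: NFKB1 mRNA by qRT-PCR (Fluidigm arrays), housekeeping-normalized. Gain/loss fit vs DMSO baseline.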

Signal transducer and activator of transcription 3 (Homo sapiens), sequence (P40763 whole entry, looked up): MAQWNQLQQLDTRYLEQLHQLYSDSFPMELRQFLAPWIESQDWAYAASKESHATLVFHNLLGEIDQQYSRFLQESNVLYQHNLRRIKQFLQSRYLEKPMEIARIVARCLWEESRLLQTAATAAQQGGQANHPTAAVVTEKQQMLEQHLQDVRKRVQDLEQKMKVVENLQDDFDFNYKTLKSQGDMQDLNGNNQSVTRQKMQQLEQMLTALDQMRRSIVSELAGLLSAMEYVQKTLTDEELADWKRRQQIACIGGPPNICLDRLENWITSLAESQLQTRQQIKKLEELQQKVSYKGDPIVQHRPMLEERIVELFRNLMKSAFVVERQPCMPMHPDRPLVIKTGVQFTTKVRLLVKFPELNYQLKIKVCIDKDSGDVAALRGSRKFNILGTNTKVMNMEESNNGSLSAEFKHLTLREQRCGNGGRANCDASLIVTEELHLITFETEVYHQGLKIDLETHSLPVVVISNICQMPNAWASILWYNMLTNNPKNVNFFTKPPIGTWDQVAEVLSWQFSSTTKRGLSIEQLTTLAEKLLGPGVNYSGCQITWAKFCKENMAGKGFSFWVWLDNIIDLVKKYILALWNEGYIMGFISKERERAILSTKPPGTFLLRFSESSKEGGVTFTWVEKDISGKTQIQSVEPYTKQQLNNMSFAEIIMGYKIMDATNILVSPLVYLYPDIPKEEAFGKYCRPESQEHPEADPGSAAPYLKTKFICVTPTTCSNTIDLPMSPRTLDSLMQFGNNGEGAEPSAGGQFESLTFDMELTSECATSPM
Nuclear factor erythroid 2-related factor 2 (Homo sapiens), sequence (Q16236 whole entry, looked up): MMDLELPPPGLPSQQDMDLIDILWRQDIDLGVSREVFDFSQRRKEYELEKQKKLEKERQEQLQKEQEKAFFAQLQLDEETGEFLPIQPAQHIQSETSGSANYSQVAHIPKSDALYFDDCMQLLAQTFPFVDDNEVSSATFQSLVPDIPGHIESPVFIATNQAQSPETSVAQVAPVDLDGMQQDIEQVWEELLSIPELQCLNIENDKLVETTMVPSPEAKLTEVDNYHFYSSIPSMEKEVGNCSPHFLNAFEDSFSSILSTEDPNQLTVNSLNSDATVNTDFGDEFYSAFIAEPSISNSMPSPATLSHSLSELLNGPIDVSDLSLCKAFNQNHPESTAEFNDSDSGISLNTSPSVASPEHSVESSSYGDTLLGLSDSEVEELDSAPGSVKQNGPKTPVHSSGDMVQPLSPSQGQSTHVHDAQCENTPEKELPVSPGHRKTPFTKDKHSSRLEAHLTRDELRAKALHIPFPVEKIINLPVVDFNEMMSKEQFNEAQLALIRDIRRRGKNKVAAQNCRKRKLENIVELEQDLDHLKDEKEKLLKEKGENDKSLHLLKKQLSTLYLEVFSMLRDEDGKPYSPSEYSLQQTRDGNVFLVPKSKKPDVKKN
Nuclear factor NF-kappa-B p105 subunit (Homo sapiens), sequence (P19838 whole entry, looked up): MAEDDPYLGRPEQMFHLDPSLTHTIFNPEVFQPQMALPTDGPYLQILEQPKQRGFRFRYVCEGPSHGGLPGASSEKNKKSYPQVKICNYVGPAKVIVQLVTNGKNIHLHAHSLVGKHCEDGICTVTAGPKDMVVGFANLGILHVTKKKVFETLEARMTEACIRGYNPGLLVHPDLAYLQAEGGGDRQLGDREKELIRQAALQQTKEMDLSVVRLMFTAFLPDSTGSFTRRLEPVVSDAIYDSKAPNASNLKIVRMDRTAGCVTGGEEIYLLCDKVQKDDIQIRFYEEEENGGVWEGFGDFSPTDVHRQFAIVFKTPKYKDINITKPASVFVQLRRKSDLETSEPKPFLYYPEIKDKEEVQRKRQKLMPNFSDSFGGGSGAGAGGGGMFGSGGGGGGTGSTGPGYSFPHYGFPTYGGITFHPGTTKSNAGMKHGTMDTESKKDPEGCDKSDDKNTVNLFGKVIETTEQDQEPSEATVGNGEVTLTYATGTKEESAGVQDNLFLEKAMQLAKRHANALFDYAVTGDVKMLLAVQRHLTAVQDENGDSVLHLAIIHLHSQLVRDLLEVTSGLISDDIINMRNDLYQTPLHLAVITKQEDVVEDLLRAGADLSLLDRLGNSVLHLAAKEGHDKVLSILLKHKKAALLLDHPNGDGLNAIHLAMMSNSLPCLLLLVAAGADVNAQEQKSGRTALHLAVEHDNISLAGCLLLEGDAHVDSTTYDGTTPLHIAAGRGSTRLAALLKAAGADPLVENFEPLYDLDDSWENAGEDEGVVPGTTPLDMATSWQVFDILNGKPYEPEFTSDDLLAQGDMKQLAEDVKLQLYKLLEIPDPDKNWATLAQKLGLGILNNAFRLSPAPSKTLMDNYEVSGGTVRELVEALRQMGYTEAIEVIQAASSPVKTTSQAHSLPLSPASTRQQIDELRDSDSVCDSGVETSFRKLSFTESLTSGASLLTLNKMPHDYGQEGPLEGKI

On to `COP(=S)(OC)Oc1ccc([N+](=O)[O-])c(C)c1`, for which the result in assay [1], in [2], in assay [3], in assay [4], in assay [5] and in assay [6] was inactive. Also, the outcome is “inactive” in assay [7]; “inactive” in assay [8]; “inactive” with MYC, MYC (gene 4609); “inactive” in assay [9]; “inactive” in assay [10]; “inactive” in [11]. The molecule was called inactive in assay [12], in assay [13], in [14], in [15], in [16] and in assay [17]. For the same molecule, the outcome in assay [18] was inactive.
As to `CC(C)N1C(=O)N(c2ccccc2)CSC1=NC(C)(C)C`, the call in assay [1], in [2], in assay [4], in assay [8], in [12] and in assay [15] was inactive. In addition, the call in [16] and in assay [18] was inactive. The AC50 – broadly, the midpoint of the concentration-response curve, whichever way the signal moves – in [3] is 50 µM (active); in assay [5] it was 72.2 µM (active); in assay [6], 78.7 µM (active); in assay [7], 81.4 µM (active); with MYC, MYC (gene 4609), 72.2 µM (active); in [9], 26.4 µM (active). For the same molecule, the AC50 is 12.7 µM (active) in [10]; 77.4 µM (active) in [11]; 81.4 µM (active) in [13]; 87.8 µM (active) in [14]; 50 µM (active) in assay [17].
As to `COc1cc(OC)nc(NC(=O)NS(=O)(=O)c2ncccc2OCC(F)(F)F)n1`, the molecule was classed as inactive in [1], in [2], in assay [3], in assay [4], in [5] and in assay [6]. The outcome is “inactive” in assay [7]; “inactive” in assay [8]; “inactive” with MYC, MYC (gene 4609); “inactive” in [9]; “inactive” in assay [10]; “inactive” in assay [11]. Further, the outcome in assay [12], in [13], in [15], in [16], in assay [17] and in [18] was inactive. Moreover, the AC50 in assay [14] is 0.129 µM (active).
Consider `CCCCC(O)(Cn1cncn1)c1ccc(Cl)cc1Cl` (configuration not stated), for which the result in assay [1], in assay [3], in assay [4], in assay [19], in assay [11] and in [12] was inactive. In addition, in [17], the molecule was classed as inactive. In addition, the AC50 in assay [2] is 41.3 µM (active); in assay [5], 75.2 µM (active); in assay [6] it was 50 µM (active); in assay [7] it was 77 µM (active); in assay [8], 67.4 µM (active); with MYC, MYC (gene 4609), 74.7 µM (active). The AC50 in [9] is 92.3 µM (active); in assay [10] it was 50 µM (active); in assay [13] it was 73.6 µM (active); in assay [14], 78.8 µM (active); in assay [15], 50 µM (active); in assay [16] it was 50 µM (active). The AC50 in [18] is 85.9 µM (active).
